Experimental data published in PubChem BioAssay.
Calls of active or inactive are those of the source. Unless noted, no rule for the calls is given here.

Key:
[1] = system: Wnt5a (protein binding on small-molecule microarray); experiment: small molecules binding Wnt5a protein – biophysical, small-molecule microarray, 635/667 nm fluorescence, primary screen (AID 1142); conditions: 635 nm fluorescence, higher = more signal;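 also: fluorescence read at 667 nm with signal to noise per printed feature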
[2] = ATP-based viability of Huh7 replicon cells – cell-based, CellTiter-Glo luminescence, basal, 48 h, cytotoxicity control for HCV replication inhibitor project, primary screen (AID 1143); conditions: higher = more signal, called active from +8 up or from −8 down;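 also: Huh7 hepatoma cells carrying a hepatitis C replication reporter with no stimulus; test concentration not given here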
[3] = Pseudomonas biofilm growth suppression – PAO1 strain, BacTiter-Glo luminescence, LB-PBS, primary screen (AID 1144); conditions: P. aeruginosa PAO1 biofilm, 12 h, higher = more signal
[4] = basal CRE-LacZ reporter activity in PC12 – cell-based, unstimulated, primary screen (AID 1145); conditions: no forskolin, luminescence, 4.5 h, higher = more signal, called active from +8 up or from −8 down
[5] = forskolin-driven CRE-LacZ activity in PC12 – cell-based, CRE-LacZ reporter, forskolin-stimulated, primary screen (AID 1146); conditions: luminescence, 4.5 h, higher = more signal, called active from +8 up or from −8 down;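 also: PC12 cells with 6xCRE LacZ reporter stimulated by forskolin 10 µM; beta-galactosidase reporter signal reflecting CREB driven transcription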
[6] = biological target: Streptavidin (Streptomyces avidinii) (UniProt P22629); experiment: compounds binding control protein streptavidin – biophysical, small-molecule microarray, 635/667 nm fluorescence, artefact control for SMM compound annotation, primary screen (AID 1147); conditions: higher = more signal;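 also: signal reflects streptavidin binding to arrayed compounds as a control protein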
[7] = probe aInhba binding on compound microarray – biochemical, small-molecule microarray, 635/667 nm fluorescence, primary screen (AID 1148); conditions: higher = more signal;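 also: score merges 667nm spot fluorescence with signal-to-noise for antibody binding to printed compounds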
Torsin-1A (Homo sapiens) [8] = biological target: Torsin-1A (Homo sapiens) (UniProt O14656); experiment: TOR1A wild-type binding on microarray – cell lysate, small-molecule microarray, lysate, 635/667 nm, primary screen (AID 1149); conditions: COS7 hTOR1A-WT lysate, 635 nm fluorescence, higher = more signal
Torsin-1A (Homo sapiens) [9] = biological target: Torsin-1A (Homo sapiens) (UniProt O14656); experiment: torsin A mutant lysate binding on microarrays – cell lysate, small-molecule microarray, COS7 lysate, 635/667 nm fluorescence, primary screen (AID 1150); conditions: COS7 hTOR1A mutant lysate, 635 nm fluorescence, higher = more signal;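 also: score pools 667 nm emission and signal to noise measuring lysate protein binding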
[10] = system: Sonic hedgehog protein (Shh); experiment: Sonic hedgehog microarray binding compounds – biochemical, small-molecule microarray, 635/667 nm fluorescence, primary screen (AID 1151); conditions: 635 nm fluorescence, higher = more signal;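 also: Shh protein binding to compounds spotted on small-molecule microarray slides; score combines spot fluorescence intensity with signal-to-noise across triplicate slides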
[11] = optical density shifts of acrAB sulA E. coli – strain DRC41, OD650, 48 h, E. coli filamentation inducer project, primary screen (AID 1152); conditions: higher = more signal, called active from +8 up or from −8 down;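 also: E. coli MC1000 strain DRC41 lacking acrAB efflux pump and sulA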
[12] = probe aLefty1 binding on compound microarray – biochemical, small-molecule microarray, 635/667 nm fluorescence, primary screen (AID 1153); conditions: higher = more signal;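 also: score merges spot fluorescence with signal-to-noise ratio from the scanned slide images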
[13] = plasmodial surface anion channel blockers, osmotic lysis – cell-based, P. falciparum Indochina, OD700, 1 h, primary screen (AID 1154); conditions: P. falciparum Indochina infected RBC osmotic lysis, higher = more signal, called active from +8 up or from −8 down
[14] = plasmodial surface anion channel blockers, osmotic lysis – cell-based, P. falciparum Indochina, OD700, 2 h, primary screen (AID 1155);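 also: lysis reports solute entry through the parasite surface anion channel PSAC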; conditions: P. falciparum Indochina infected erythrocytes, higher = more signal, called active from +8 up or from −8 down
[15] = changes in parasitized red cell lysis, either direction – P. falciparum Indochina, OD700, 3 h, PSAC antagonist project, primary screen (AID 1156); conditions: P. falciparum-infected erythrocytes, osmotic lysis, higher = more signal, called active from +8 up or from −8 down
[16] = plasmodial surface anion channel blockers, osmotic lysis – cell-based, P. falciparum Indochina, OD700, 18 h, primary screen (AID 1157); conditions: P. falciparum Indochina infected erythrocytes, osmotic lysis OD700, 18 h; higher = more signal, called active from +8 up or from −8 down
[17] = S6 kinase pathway phospho-S6 level changes – cell-based, A549, cytoblot, luminescence, serum-stimulated, primary screen (AID 1158); conditions: 5 h, higher = more signal;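 also: serum-stimulated A549 lung adenocarcinoma cells; signal is phosphorylated S6 detected by cytoblot immunostaining with HRP secondary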
[18] = biological target: NADPH oxidase 2 (Homo sapiens) (UniProt P04839); experiment: compounds shifting NOX2 Amplex Red fluorescence – cell-based, HEK293-NOX2, PMA-stimulated, NOX inhibitor project, primary screen (AID 1159); conditions: 45 min, higher = more signal, called active from +8 up or from −8 down; also: test concentration not given here
[19] = biological target: NADPH oxidase 4 (Homo sapiens) (UniProt Q9NPH5); experiment: compounds shifting NOX4 Amplex Red fluorescence – cell-based, HEK293-NOX4, tetracycline-induced, NOX inhibitor project, primary screen (AID 1160); conditions: HEK293-NOX4, Amplex Red H2O2 fluorescence, 45 min; higher = more signal, called active from +8 up or from −8 down
[20] = biological target: NADPH oxidase 5 (Homo sapiens) (UniProt Q96PH1); experiment: compounds shifting NOX5 Amplex Red fluorescence – cell-based, HEK293-NOX5, NOX inhibitor project, primary screen (AID 1161); conditions: HEK293-NOX5, ionomycin, 45 min, higher = more signal
Sequence of NADPH oxidase 5 (Homo sapiens) (Q96PH1 whole entry, looked up): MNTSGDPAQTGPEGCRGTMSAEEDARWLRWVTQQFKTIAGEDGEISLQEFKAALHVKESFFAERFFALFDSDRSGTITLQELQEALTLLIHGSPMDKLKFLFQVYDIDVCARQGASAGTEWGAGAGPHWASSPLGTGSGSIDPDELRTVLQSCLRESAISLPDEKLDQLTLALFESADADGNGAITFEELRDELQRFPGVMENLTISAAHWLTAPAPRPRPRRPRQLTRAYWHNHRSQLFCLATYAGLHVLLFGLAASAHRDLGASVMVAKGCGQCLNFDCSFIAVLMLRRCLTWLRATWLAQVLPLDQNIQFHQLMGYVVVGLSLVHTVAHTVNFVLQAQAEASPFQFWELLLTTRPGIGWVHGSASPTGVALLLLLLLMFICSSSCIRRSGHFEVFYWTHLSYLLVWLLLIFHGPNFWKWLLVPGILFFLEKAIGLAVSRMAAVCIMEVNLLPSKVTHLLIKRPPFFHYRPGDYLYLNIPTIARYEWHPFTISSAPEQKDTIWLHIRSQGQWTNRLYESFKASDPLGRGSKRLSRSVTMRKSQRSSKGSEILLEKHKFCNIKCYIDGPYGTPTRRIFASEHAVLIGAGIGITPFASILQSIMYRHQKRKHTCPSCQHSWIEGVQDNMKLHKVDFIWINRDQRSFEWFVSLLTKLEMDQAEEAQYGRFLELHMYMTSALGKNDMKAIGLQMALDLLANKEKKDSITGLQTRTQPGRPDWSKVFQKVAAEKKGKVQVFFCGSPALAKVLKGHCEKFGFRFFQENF

Sequence of Streptavidin (Streptomyces avidinii) (P22629 whole entry, looked up): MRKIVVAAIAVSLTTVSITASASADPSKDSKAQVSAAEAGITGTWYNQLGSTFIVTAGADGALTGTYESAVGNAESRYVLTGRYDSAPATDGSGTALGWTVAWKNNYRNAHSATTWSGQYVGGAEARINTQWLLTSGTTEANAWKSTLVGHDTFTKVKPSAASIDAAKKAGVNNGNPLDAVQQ
Sequence of NADPH oxidase 2 (Homo sapiens) (P04839 whole entry, looked up): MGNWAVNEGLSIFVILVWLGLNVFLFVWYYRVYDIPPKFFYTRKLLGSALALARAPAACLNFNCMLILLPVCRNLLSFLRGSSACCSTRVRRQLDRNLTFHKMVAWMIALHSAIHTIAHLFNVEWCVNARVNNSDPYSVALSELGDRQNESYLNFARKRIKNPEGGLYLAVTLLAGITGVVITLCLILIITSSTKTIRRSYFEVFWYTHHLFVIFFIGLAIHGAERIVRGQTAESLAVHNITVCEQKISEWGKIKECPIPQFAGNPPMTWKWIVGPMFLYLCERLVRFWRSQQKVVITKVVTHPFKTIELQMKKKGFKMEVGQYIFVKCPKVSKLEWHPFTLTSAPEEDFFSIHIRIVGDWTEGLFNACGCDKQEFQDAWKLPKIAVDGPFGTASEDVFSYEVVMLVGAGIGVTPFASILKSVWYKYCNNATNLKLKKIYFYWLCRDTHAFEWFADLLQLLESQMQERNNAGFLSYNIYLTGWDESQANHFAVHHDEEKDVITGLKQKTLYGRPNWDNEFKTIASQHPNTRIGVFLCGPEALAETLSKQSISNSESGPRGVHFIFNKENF
Sequence of Torsin-1A (Homo sapiens) (O14656 whole entry, looked up): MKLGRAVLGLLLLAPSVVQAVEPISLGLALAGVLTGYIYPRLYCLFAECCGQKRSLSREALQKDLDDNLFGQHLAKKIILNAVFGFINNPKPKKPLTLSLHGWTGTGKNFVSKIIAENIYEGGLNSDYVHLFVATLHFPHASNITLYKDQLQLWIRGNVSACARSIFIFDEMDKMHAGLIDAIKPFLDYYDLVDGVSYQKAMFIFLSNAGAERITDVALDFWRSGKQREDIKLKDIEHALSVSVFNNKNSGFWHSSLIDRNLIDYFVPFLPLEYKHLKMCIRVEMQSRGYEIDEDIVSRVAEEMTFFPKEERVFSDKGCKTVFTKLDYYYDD
Sequence of NADPH oxidase 4 (Homo sapiens) (Q9NPH5 whole entry, looked up): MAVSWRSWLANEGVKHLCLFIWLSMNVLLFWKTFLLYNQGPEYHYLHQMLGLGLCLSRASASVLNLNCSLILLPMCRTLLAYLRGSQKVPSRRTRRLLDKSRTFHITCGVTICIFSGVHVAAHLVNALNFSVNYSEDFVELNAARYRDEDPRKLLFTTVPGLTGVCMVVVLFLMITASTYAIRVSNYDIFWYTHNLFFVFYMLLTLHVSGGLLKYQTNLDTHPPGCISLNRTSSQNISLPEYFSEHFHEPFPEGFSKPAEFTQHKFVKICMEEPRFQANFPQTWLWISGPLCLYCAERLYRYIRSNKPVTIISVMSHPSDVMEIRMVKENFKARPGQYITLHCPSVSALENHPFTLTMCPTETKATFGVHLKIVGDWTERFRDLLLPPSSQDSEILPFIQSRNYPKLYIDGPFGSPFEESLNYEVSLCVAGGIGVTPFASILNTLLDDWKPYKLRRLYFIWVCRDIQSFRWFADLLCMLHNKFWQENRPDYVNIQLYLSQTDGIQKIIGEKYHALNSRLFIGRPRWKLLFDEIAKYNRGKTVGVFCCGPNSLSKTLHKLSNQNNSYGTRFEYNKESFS

COC(=O)c1c2oc(c1C(=O)OC)C(=O)N1CCC[C@H]1Cn1nncc1CN(Cc1ccccc1)C(=O)N[C@H](CO)CC2
composite z-score [1]: 0.533 | z-score [2]: 0.246 (inactive) | z-score [3]: -0.294 (inactive) | z-score [4]: 0.251 (inactive) | z-score [5]: -0.147 (inactive) | composite z-score [6]: 0.0789 | composite z-score [7]: -0.0448 | composite z-score (Torsin-1A (Homo sapiens) [8]): -0.14 | composite z-score (Torsin-1A (Homo sapiens) [9]): -0.0715 | composite z-score [10]: 0.658 | z-score [11]: 1.53 (inactive) | composite z-score [12]: 0.0429 | z-score [13]: 0.834 (inactive) | z-score [14]: 0.609 (inactive) | z-score [15]: -0.418 (inactive) | z-score [16]: 0.924 (inactive) | z-score [17]: 0.429 | z-score [18]: -0.521 (inactive) | z-score [19]: 0.556 (inactive) | z-score [20]: 1.19

C[C@]1(C(=O)NCC(F)(F)F)c2ccccc2C(=O)N(Cc2ccccc2)[C@H]1c1ccc(CO)cc1
composite z-score [1]: -0.398 | z-score [2]: -1.48 (inactive) | z-score [3]: -0.0817 (inactive) | z-score [4]: -0.179 (inactive) | z-score [5]: 0.112 (inactive) | composite z-score [6]: -0.726 | composite z-score [7]: -0.0719 | composite z-score (Torsin-1A (Homo sapiens) [8]): -0.938 | composite z-score (Torsin-1A (Homo sapiens) [9]): 0.808 | composite z-score [10]: -1.32 | z-score [11]: 0.588 (inactive) | composite z-score [12]: 0.382 | z-score [13]: 2.28 (inactive) | z-score [14]: 0.0336 (inactive) | z-score [15]: -0.201 (inactive) | z-score [16]: -0.162 (inactive) | z-score [17]: -0.617 | z-score [18]: -0.0434 (inactive) | z-score [19]: 0.431 (inactive) | z-score [20]: 0.17

O=C1C2C=CC(C(O)c3ccco3)N(Nc3ccccc3)C2C(=O)N1c1ccccc1 (stereo not given)
composite z-score [1]: -0.476 | z-score [2]: 0.876 (inactive) | z-score [3]: -0.497 (inactive) | z-score [4]: 0.0467 (inactive) | z-score [5]: 0.621 (inactive) | composite z-score [6]: -0.511 | composite z-score [7]: -0.0963 | composite z-score (Torsin-1A (Homo sapiens) [8]): -1.16 | composite z-score (Torsin-1A (Homo sapiens) [9]): 0.746 | composite z-score [10]: -0.998 | z-score [11]: -0.292 (inactive) | composite z-score [12]: -0.0302 | z-score [13]: 0.89 (inactive) | z-score [14]: -0.0044 (inactive) | z-score [15]: -0.284 (inactive) | z-score [16]: 0.851 (inactive) | z-score [17]: -0.647 | z-score [18]: -1.61 (inactive) | z-score [19]: -2.98 (inactive) | z-score [20]: -2.52

O=C1C[C@@](C(=O)NCC(F)(F)F)(c2ccc([N+](=O)[O-])cc2)[C@@H](c2ccc(CO)cc2)N1CC12CC3CC(CC(C3)C1)C2
composite z-score [1]: 0.988 | z-score [2]: -5.79 (inactive) | z-score [3]: -0.542 (inactive) | z-score [4]: 0.324 (inactive) | z-score [5]: -1.01 (inactive) | composite z-score [6]: 0.261 | composite z-score [7]: 0.216 | composite z-score (Torsin-1A (Homo sapiens) [8]): 0.406 | composite z-score (Torsin-1A (Homo sapiens) [9]): 0.397 | composite z-score [10]: 1.34 | z-score [11]: -0.0809 (inactive) | composite z-score [12]: 0.282 | z-score [13]: 5.86 (inactive) | z-score [14]: 0.525 (inactive) | z-score [15]: 2.97 (inactive) | z-score [16]: -0.092 (inactive) | z-score [17]: 2.16 | z-score [18]: -0.178 (inactive) | z-score [19]: -3.52 (inactive) | z-score [20]: -5.17

CC=CC(O)C1C=CC2C(=O)NC(=O)C2N1Nc1ccccn1 (stereo not given)
composite z-score [1]: -0.11 | z-score [2]: 1.11 (inactive) | z-score [3]: -0.587 (inactive) | z-score [4]: -0.329 (inactive) | z-score [5]: 0.701 (inactive) | composite z-score [6]: 0.149 | composite z-score [7]: -0.0645 | composite z-score (Torsin-1A (Homo sapiens) [8]): 0.599 | composite z-score (Torsin-1A (Homo sapiens) [9]): -0.164 | composite z-score [10]: 0.77 | z-score [11]: -0.576 (inactive) | composite z-score [12]: -0.0061 | z-score [13]: -0.335 (inactive) | z-score [14]: -0.0554 (inactive) | z-score [15]: 0.0091 (inactive) | z-score [16]: 0.998 (inactive) | z-score [17]: -0.966 | z-score [18]: -1.39 (inactive) | z-score [19]: -1.87 (inactive) | z-score [20]: -1.74
